The supplement of paper PMC10849652
Targets with a hit are over-represented here; the source holds about 8,800 in all. About 0.5% of all pairs of compound and target were hits.

Legend:
Test in all cases: log2 fold change, soluble protein after heating vs DMSO (PISA); higher = thermal stabilisation; K562 lysate, 10 uM; active = over 0.2 and 3.5 SD of the protein, either way, in both replicates (recomputed)
ibrutinib = compound: C=CC(=O)N1CCC[C@@H](n2nc(-c3ccc(Oc4ccccc4)cc3)c3c(N)ncnc32)C1 [ibrutinib]
How it was run: (§1)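 Dounce homogenisation of K562 pellets in PBS pH 7.4 with 1 mM MgCl2 produced a crude extract, used at 1 mg/mL protein. Exposure to 10 μM compound lasted 30 min, and aliquots were then heated for 3 min across 48°C-58°C, pooled and brought to 0.5% NP-40 at 4°C. The supernatant after 21,000xg for 90 min was quantified by TMTpro 16plex LC-MS/MS with channel sums equalised. Duplicate values are given as log-two fold change in thermal stability relative to solvent controls.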

[1] = compound: CC(=O)c1cnc2ccc(-c3cc(Cl)c(O)c(Cl)c3)nc2c1N[C@H]1CC[C@H](CN(C)C)CC1
How it was run: as §1

ralimetinib = compound: CC(C)(C)Cn1c(N)nc2ccc(-c3[nH]c(C(C)(C)C)nc3-c3ccc(F)cc3)nc21 [ralimetinib]
How it was run: as §1

[2] = compound: CC(C)(O)CC(=O)NCCn1ccc2ncnc(Nc3ccc(Oc4cccc(C(F)(F)F)c4)c(Cl)c3)c21
How it was run: as §1

[3] = compound: CC(C)C1=C2N=C(C=C(N2N=C1)NCC3=CC=CC=C3)NCCCCCCN
How it was run: as §1

[4] = compound: CC1=C(C(CC(=O)N1)C2=CC=C(C=C2)C(F)(F)F)C(=O)NC3=C(C=C4C(=C3)C=NN4)F
How it was run: as §1

[5] = compound: CC1=C(C2=C(C=C1)C(=O)C3=CC=CC=C3N2CCCN)C
How it was run: as §1

[6] = compound: CC1=C(C=C(C=C1)NC(=O)C2=CC(=CC=C2)C(C)(C)C#N)NC3=CC4=C(C=C3)N=CN(C4=O)C
How it was run: as §1

[7] = compound: CC1=C(C=C(C=C1)NC(=O)C2=CC(=CC=C2)N(C)C)NC(=O)C3=CC=C(C=C3)O
How it was run: as §1

[8] = compound: CC1=CC=C(C=C1)SC2=C3C=C(SC3=CN=C2)C(=O)N
How it was run: as §1

Measured: log2 fold change

MSH3 (UniProt P20585)
inactive: ibrutinib 0 | [1] -0.017 | ralimetinib 0.024 | [2] -0.037 | [3] -0.039 | [4] 0.023 | [5] -0.025 | [6] -0.018 | [7] -0.007 | [8] -0.005

NOCT (UniProt Q9UK39)
inactive: [1] 0.001 | ralimetinib 0.068 | [2] -0.06 | [3] 0.014 | [4] 0.004 | [5] 0.114 | [6] -0.012 | [7] -0.066 | [8] 0.064

PAK4 (UniProt O96013)
inactive: ibrutinib 0.049 | [1] 0.372 | ralimetinib -0.016 | [2] -0.001 | [3] -0.102 | [4] 0.023 | [5] -0.087 | [6] -0.064 | [7] -0.012 | [8] 0.034

MYO10 (UniProt Q9HD67)
UniProt Q9HD67, sequence (Q9HD67 whole entry, looked up): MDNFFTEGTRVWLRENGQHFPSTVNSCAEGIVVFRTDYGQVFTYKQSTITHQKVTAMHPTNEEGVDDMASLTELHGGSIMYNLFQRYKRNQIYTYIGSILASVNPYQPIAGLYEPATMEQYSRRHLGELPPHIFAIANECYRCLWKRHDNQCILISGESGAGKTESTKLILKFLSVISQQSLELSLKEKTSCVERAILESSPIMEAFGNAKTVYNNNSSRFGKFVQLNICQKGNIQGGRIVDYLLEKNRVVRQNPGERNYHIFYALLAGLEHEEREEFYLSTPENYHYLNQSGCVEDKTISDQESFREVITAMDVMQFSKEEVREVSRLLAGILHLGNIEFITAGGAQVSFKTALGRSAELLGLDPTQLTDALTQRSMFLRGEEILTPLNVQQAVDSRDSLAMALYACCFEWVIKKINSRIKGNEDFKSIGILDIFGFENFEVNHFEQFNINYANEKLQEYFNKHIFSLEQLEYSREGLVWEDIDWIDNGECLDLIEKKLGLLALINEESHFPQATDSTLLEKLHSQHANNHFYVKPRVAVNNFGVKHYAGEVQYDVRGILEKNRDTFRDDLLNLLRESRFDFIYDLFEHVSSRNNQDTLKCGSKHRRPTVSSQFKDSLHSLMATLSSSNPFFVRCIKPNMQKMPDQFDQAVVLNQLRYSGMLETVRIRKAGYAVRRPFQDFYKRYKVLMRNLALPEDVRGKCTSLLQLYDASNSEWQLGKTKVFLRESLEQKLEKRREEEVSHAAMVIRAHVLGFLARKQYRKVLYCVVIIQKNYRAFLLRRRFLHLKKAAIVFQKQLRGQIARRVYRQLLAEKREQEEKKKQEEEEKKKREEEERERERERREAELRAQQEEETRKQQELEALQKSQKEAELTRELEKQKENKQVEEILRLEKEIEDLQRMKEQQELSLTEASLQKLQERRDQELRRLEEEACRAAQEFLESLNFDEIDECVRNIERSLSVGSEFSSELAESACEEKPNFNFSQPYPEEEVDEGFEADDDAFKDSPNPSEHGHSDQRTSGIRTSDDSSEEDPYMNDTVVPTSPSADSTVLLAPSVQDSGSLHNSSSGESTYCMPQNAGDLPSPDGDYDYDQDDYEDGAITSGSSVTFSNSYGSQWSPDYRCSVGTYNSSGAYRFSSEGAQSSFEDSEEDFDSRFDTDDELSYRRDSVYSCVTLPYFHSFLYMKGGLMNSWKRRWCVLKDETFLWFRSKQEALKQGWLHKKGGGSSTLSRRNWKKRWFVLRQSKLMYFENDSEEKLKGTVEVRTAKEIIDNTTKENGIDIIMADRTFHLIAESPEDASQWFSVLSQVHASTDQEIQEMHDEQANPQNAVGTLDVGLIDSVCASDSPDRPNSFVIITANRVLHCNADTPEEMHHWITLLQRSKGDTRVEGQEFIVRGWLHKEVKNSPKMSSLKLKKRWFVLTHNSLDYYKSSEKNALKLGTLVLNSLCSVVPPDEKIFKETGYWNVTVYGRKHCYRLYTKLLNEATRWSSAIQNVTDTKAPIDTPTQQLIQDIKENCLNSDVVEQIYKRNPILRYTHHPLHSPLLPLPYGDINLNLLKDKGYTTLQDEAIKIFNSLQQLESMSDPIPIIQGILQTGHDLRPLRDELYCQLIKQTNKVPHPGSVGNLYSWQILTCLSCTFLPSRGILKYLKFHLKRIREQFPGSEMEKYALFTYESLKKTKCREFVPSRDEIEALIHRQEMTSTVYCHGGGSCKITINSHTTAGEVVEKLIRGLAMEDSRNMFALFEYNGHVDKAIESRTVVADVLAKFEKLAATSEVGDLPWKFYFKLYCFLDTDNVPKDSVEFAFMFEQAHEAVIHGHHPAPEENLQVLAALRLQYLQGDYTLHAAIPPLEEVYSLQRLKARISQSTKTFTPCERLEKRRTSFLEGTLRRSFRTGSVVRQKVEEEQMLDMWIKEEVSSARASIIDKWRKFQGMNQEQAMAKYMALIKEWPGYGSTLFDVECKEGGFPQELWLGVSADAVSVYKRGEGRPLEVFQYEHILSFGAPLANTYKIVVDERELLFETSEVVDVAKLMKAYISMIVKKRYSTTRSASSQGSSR
inactive: ibrutinib -0.059 | ralimetinib -0.136 | [2] -0.385 | [3] 0.035 | [4] -0.078 | [6] -0.001 | [7] 0.042

NUB1 (UniProt H7C5N1)
inactive: ralimetinib 0.133 | [2] -0.146 | [7] -0.131

NDUFAF5 (UniProt Q5TEU4)
UniProt Q5TEU4, sequence (Q5TEU4 whole entry, looked up): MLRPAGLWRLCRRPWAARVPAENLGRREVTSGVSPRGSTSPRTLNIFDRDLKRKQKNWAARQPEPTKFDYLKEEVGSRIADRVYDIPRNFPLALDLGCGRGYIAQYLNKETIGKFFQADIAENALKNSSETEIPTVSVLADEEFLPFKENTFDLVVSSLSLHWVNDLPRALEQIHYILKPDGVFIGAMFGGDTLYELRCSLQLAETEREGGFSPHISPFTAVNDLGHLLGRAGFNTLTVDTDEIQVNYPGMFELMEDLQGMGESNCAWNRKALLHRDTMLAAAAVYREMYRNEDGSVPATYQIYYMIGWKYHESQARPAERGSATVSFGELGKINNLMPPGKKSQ
inactive: ibrutinib -0.007 | [1] 0.021 | ralimetinib -0.011 | [2] -0.008 | [3] -0.029 | [5] 0.043 | [6] 0.076 | [7] -0.026 | [8] -0.048

MXRA7 (UniProt P84157)
inactive: [1] -0.234 | ralimetinib 0.108 | [2] 0.027 | [3] -0.057 | [4] -0.074 | [5] 0.024 | [6] 0.021 | [7] 0.045 | [8] -0.023

NUDT6 (UniProt P53370)
UniProt P53370, sequence (P53370 whole entry, looked up): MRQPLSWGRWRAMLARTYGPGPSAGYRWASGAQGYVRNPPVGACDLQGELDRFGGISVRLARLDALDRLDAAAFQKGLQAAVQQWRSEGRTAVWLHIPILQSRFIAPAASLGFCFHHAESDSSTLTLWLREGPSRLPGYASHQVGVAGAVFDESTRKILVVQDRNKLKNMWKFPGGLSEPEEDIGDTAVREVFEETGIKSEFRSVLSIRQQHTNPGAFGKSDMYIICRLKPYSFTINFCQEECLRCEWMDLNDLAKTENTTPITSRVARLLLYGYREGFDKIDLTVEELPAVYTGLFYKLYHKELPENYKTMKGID
inactive: ralimetinib 0.065 | [2] -0.033 | [3] 0.054 | [5] 0.169 | [6] 0.011 | [7] -0.042

OSBPL1A (UniProt Q9BXW6)
inactive: ibrutinib 0.019 | [1] -0.002 | [3] 0.116 | [4] 0.152 | [5] -0.069 | [6] 0.012 | [8] -0.028

NEXN (UniProt Q0ZGT2)
inactive: ibrutinib 0.173 | [1] -0.008 | ralimetinib 0.257 | [2] 0.057 | [3] 0.066 | [4] -0.012 | [5] -0.065 | [7] 0.101 | [8] -0.017

NR2C2 isoform 2 (UniProt P49116)
UniProt P49116, sequence (P49116 whole entry, looked up): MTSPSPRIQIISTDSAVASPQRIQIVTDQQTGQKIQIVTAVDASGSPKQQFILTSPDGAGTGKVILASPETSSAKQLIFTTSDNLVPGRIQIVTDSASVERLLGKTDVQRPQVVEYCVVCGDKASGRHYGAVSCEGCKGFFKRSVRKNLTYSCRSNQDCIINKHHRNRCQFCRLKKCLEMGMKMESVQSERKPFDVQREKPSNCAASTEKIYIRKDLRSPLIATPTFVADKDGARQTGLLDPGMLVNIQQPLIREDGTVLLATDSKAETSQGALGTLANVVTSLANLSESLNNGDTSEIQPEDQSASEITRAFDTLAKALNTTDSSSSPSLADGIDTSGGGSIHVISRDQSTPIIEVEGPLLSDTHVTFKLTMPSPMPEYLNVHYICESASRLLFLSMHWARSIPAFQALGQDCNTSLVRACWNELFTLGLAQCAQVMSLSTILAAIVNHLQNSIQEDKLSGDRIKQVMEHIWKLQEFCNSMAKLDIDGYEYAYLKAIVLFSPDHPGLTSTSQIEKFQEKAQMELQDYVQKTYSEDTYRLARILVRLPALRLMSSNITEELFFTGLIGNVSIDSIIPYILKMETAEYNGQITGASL
inactive: ibrutinib 0.069 | [1] -0.081 | ralimetinib 0.014 | [2] 0 | [3] -0.03 | [5] -0.064 | [6] 0.044 | [7] -0.019 | [8] -0.086

MYBL2 (UniProt P10244)
UniProt P10244, sequence (P10244 whole entry, looked up): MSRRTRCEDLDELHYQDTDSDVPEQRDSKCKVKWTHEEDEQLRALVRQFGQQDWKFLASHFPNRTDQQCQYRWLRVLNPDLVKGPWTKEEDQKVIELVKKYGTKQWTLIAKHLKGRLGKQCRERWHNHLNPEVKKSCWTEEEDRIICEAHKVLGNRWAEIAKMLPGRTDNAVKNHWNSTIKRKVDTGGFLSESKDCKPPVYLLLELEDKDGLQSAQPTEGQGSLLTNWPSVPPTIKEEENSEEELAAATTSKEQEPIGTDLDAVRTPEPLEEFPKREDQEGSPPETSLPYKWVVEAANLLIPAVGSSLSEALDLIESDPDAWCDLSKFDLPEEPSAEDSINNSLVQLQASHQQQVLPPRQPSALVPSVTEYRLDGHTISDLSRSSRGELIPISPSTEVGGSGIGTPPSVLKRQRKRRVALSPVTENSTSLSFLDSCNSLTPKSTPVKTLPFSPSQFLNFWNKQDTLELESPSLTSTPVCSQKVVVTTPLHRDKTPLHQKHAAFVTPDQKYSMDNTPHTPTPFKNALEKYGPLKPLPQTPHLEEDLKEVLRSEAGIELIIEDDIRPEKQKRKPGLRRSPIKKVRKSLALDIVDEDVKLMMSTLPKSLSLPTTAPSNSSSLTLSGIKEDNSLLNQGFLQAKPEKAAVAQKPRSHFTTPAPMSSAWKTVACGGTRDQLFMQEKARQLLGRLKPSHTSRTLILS
inactive: ralimetinib 0 | [2] 0.02 | [3] -0.008 | [5] 0.057 | [6] 0.048 | [7] -0.013

OGFOD2 (UniProt Q6N063)
inactive: ibrutinib 0.002 | [1] 0.023 | ralimetinib -0.012 | [2] -0.018 | [3] -0.125 | [4] -0.023 | [5] 0.025 | [6] -0.04 | [7] -0.029 | [8] -0.023

MTHFD1 (UniProt V9GZ32)
inactive: [1] 0.045 | [4] -0.18 | [8] 0.088

P2RY1 (UniProt P47900)
inactive: ibrutinib -0.026 | [1] 0.102 | ralimetinib -0.045 | [2] -0.107 | [3] -0.322 | [5] 0.064 | [7] -0.009 | [8] 0.058

NSUN7 (UniProt Q8NE18)
inactive: ibrutinib 0.076 | [1] -0.025 | ralimetinib 0.168 | [2] -0.137 | [3] 0.042 | [6] 0.102 | [7] -0.009 | [8] -0.017

ORC3 (UniProt Q9UBD5)
inactive: [1] 0.161 | [4] -0.007 | [8] 0.03

NUB1 isoform 2 (UniProt Q9Y5A7)
inactive: [6] 0.075

MUC5AC (UniProt P98088)
inactive: ralimetinib -0.067 | [2] 0.06 | [4] 1.44 | [7] 0.041

NFAT5 isoform 4 (UniProt O94916)
inactive: ibrutinib -0.016 | [6] 0.088

PAGE2B (UniProt Q5JRK9)
UniProt Q5JRK9, sequence (Q5JRK9 whole entry, looked up): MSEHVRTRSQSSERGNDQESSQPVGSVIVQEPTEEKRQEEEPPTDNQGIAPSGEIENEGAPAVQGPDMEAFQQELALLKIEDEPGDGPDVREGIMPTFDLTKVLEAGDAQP
inactive: [1] -0.049 | ralimetinib -0.024 | [2] -0.032 | [3] -0.054 | [4] 0.023 | [5] 0.044 | [6] -0.003 | [7] 0.238 | [8] 0.022

NTMT1 (UniProt S4R338)
inactive: [1] -0.182 | [8] 0.058

MYLK (UniProt Q15746)
inactive: ibrutinib 0.099 | [1] 0.226 | [4] 0.061 | [6] 0.228 | [8] 0.004

NSA2 (UniProt O95478)
inactive: ibrutinib 0.154 | [1] 0.068 | ralimetinib 0.012 | [2] 0.082 | [3] 0.01 | [4] -0.043 | [5] 0.223 | [7] -0.155 | [8] -0.027

PAPOLG (UniProt Q9BWT3)
UniProt Q9BWT3, sequence (Q9BWT3 whole entry, looked up): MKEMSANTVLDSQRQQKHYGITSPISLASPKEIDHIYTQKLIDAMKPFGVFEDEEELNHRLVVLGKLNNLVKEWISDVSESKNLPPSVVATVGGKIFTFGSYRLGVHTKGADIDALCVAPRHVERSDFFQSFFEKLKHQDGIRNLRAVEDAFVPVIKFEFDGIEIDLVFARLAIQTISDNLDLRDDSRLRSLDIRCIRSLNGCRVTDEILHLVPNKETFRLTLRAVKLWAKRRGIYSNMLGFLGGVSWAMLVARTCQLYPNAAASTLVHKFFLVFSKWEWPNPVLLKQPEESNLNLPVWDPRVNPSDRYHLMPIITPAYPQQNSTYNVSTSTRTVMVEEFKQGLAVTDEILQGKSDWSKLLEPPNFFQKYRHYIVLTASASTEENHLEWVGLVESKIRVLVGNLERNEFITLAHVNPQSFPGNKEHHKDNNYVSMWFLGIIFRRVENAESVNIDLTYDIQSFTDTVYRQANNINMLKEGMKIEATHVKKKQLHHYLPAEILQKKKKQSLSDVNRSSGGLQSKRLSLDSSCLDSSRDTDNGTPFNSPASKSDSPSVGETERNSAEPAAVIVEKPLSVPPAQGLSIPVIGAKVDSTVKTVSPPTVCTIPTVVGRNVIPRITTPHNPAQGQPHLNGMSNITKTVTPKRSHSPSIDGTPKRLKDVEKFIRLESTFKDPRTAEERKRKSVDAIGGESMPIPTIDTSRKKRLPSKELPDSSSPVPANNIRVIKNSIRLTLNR
inactive: ralimetinib 0.01 | [2] -0.071 | [3] -0.19 | [4] -0.089 | [5] 0.012 | [6] -0.028 | [7] -0.092

NPLOC4 (UniProt I3L3I1)
inactive: ibrutinib -0.022 | [5] -0.169 | [6] 0.447

NUMB isoform 2 (UniProt P49757)
inactive: ralimetinib 0.059 | [2] 0.12 | [4] 0.154 | [5] -0.245 | [7] -0.062

NUDT5 (UniProt C9JYY9)
inactive: [3] -0.111 | [4] -0.05
